test: small-molecule microarray binders of probe aDKK1, primary screen, biochemical, biotinylated probe, 635/667 nm fluorescence (AID 1099); conditions: higher = more signal;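 further: score merges 667nm spot fluorescence with signal to noise across triplicate slides; reference of the scale not given here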

Question: For `CC(C)[Si]1(C(C)C)OCc2cc(-c3ccc(-c4ccc(Cl)c(Cl)c4)o3)nc(CCc3ccccc3)c21`, which composite z-score is on record?
Answer: -0.0914

Question: Which composite z-score does the source give for `[N-]=[N+]=Nc1ccccc1[C@@H]1OC(c2ccc(OCCCO)cc2)=N[C@]1(Cc1ccccc1)C(=O)NCc1ccccc1` here?
Answer: 1.24

Question: For `C=C(C)[C@@H]1CC=C(C(O)C2C=CC3C(=O)N(c4ccccc4)C(=O)C3N2Nc2ccc(C#N)cc2)CC1` (stereo partly specified), which composite z-score is on record?
Answer: 0.327

Question: For `CCOC(=O)C1=C[C@@H](C(C)(C)C)N(S(=O)(=O)c2ccc(C)cc2)[C@H]1c1ccc(C)cc1`, which composite z-score is on record?
Answer: 0.46

Question: With `CCOC(=O)C[C@H]1[C@H](OC(=O)c2ccccc2-c2ccccc2)[C@@H](NC(=O)c2ccccc2)c2cc(OCCCO)ccc2N1C(=O)c1ccccc1` as the compound, how does the composite z-score read?
Answer: 0.0316

Question: With `O=C1C2C=CC(C(O)C=Cc3ccc([N+](=O)[O-])cc3)N(Nc3ccccc3)C2C(=O)N1c1ccccc1` (stereo unspecified) as the compound, how does the composite z-score read?
Answer: -0.0814

test: small-molecule microarray binders of probe aCHRDL2, primary screen, biochemical, biotinylated probe, 635/667 nm fluorescence (AID 1100); conditions: higher = more signal

Question: Which composite z-score does the source give for `CC(C)(C)OC(=O)CC[C@]1(C(=O)N2CCCCC2)COC(c2ccc(OCCCO)cc2)=N1` here?
Answer: 0.48

Question: Which composite z-score does the source give for `NC(=O)[C@H]1[C@@H]2C(=O)O[C@@H](c3ccccc3)[C@@H](c3ccccc3)N2[C@@H](c2ccc(O)cc2)[C@]12C(=O)Nc1ccc(C#CC3=CCCCC3)cc12` here?
Answer: 0.724

Question: With `CN1C(=O)[C@@]2(Cc3ccccc3)N=C(c3ccc(OCCCO)cc3)O[C@H]2c2ccccc21` as the compound, how does the composite z-score read?
Answer: 1.02

Question: For `Cc1nc2cc(Br)ccc2c(=O)n1Cc1cccc(O)c1`, which composite z-score is on record?
Answer: -0.282

Question: Which composite z-score does the source give for `Cc1ccc(N2C(=O)c3ccccc3[C@](C)(C(=O)NCc3ccccc3)[C@@H]2c2ccc(CO)cc2)nc1` here?
Answer: 0.615

Question: With `CCCNC(=O)[C@@]1(Sc2ccc(C)cc2)CC(=O)N(C2CCCCC2)[C@@H]1c1ccc(CO)cc1I` as the compound, how does the composite z-score read?
Answer: 0.91

Question: For `COC(=O)[C@@]1(Cc2ccc(F)cc2)[C@H]2c3cc(C(=O)N(C)C)n(Cc4c(CO)[nH]cc(C)c4=O)c3C[C@H]2CN1C(=O)c1ccccc1`, which composite z-score is on record?
Answer: 0.721

Question: For `O=C1C2C=CC(C(O)c3ccco3)N(Nc3ccccc3)C2C(=O)N1c1ccccc1` (stereo unspecified), which composite z-score is on record?
Answer: 0.878

Question: With `C=C(COC)C(=O)CC[C@H](OC(C)=O)c1ccc(OCCO)cc1` as the compound, how does the composite z-score read?
Answer: -0.0486

Question: With `COCCOC(=O)N1C(=O)[C@@]2(c3cc(C#CC4=CCCCC4)ccc31)[C@H](c1ccc(O)cc1)N1[C@H](c3ccccc3)[C@H](c3ccccc3)OC(=O)[C@H]1[C@@H]2C(=O)NC[C@H](O)c1ccccc1` as the compound, how does the composite z-score read?
Answer: 0.129

Question: Which composite z-score does the source give for `[N-]=[N+]=NC[C@H](Cc1ccccc1)NC(=O)c1ccccc1` here?
Answer: -0.414

Question: For `COC(=O)[C@@]1(Cc2ccc(OC)cc2)[C@H]2c3cc(C(=O)N4CCCC4)n(Cc4ccc(OC(F)(F)F)cc4)c3C[C@H]2CN1C(=O)c1ccccc1`, which composite z-score is on record?
Answer: 1.1

Question: For `CCC(CC)C(O)C1C=CC2C(=O)N(c3ccccc3)C(=O)C2N1Nc1ccc([N+](=O)[O-])cc1` (stereo unspecified), which composite z-score is on record?
Answer: 0.638

Question: For `COC(=O)C1N=C(c2ccc(OCCCO)cc2)N(c2ccccc2)O1` (stereo unspecified), which composite z-score is on record?
Answer: 1.11

Question: For `Cc1ccccc1C(O)C1C=CC2C(=O)N(c3ccccc3)C(=O)C2N1Nc1ccc([N+](=O)[O-])cc1` (stereo unspecified), which composite z-score is on record?
Answer: 0.793

Question: Which composite z-score does the source give for `COCC1=C2[C@@H](CCc3ccccc3)OB(O)C[C@@H]2[C@@H]2C(=O)N(C)C(=O)[C@@H]2C1` here?
Answer: -0.57

Question: For `O=C1O[C@H](c2ccccc2)[C@H](c2ccccc2)N2[C@H]1[C@@H](C(=O)N1CCCCCCC1)[C@]1(C(=O)Nc3ccc(C#CC4(O)CCCCCC4)cc31)[C@H]2c1ccccc1OCCO`, which composite z-score is on record?
Answer: 1.7

Question: With `CCOC(=O)C1=CC[C@@H](c2ccccc2)N(S(=O)(=O)c2ccc(C)cc2)[C@H]1c1cccc(OC)c1` as the compound, how does the composite z-score read?
Answer: 0.244

Question: With `COc1cc(C(O)C2C=CC3C(=O)N(Cc4ccccc4)C(=O)C3N2n2cnnc2)cc(OC)c1OC` (stereo unspecified) as the compound, how does the composite z-score read?
Answer: 0.865

Question: Which composite z-score does the source give for `COc1ccc([Si](C)(C)[C@@H]2[C@@H](CCn3cc([C@H](O)c4ccccc4)nn3)O[C@]3(C(=O)N(c4ccccc4)c4ccccc43)[C@H]2C)cc1` here?
Answer: -0.142

Question: Which composite z-score does the source give for `COc1cc(NN2C(C(O)c3ccccc3)C=CC3C(=O)N(C)C(=O)C32)cc(OC)c1OC` (stereo unspecified) here?
Answer: 0.8

Question: For `NC(=O)N1C(=O)C2C(C1=O)C1C=C(CCCO)C2C(C2CC2)N1Cc1cccc(OC(F)(F)F)c1` (stereo unspecified), which composite z-score is on record?
Answer: -0.345

Question: For `O=c1cccc(-c2ccc(F)cc2)o1`, which composite z-score is on record?
Answer: -0.3

Question: Which composite z-score does the source give for `CN(C)CCCCCCNC(=O)[C@@H]1C[C@@H]2C(=O)N[C@@H](CCCCN)C(=O)N2[C@@H]1c1ccc(O)cc1` here?
Answer: 1.81

Question: For `COCCOC(=O)N1C(=O)[C@@]2(c3cc(C#Cc4ccc(OC)cc4)ccc31)[C@H](C(=O)NC[C@H](O)c1ccccc1)[C@H]1C(=O)O[C@H](c3ccccc3)[C@H](c3ccccc3)N1[C@@H]2c1ccc(OCCO)cc1`, which composite z-score is on record?
Answer: 0.236

— PubChem BioAssay
